Assay outcomes: PubChem BioAssay, National Center for Advancing Translational Sciences (NCATS)
nsP2pro inh: blocks chikungunya virus nsP2 protease peptide cleavage. Q8JUX6. FRET peptide cleavage, nsP2pro, fluorescence 1 h. AID 1964107. Potency, µM (top dose mostly 24.9 µM), for the others: top-dose activity change, negative = inhibition, actives largely listed as inhibitors. hit rate 1.1% among 31,000; further: nearly all actives have a fitted effect of over 60% in size
Target sequence (Q8JUX6 whole entry, looked up): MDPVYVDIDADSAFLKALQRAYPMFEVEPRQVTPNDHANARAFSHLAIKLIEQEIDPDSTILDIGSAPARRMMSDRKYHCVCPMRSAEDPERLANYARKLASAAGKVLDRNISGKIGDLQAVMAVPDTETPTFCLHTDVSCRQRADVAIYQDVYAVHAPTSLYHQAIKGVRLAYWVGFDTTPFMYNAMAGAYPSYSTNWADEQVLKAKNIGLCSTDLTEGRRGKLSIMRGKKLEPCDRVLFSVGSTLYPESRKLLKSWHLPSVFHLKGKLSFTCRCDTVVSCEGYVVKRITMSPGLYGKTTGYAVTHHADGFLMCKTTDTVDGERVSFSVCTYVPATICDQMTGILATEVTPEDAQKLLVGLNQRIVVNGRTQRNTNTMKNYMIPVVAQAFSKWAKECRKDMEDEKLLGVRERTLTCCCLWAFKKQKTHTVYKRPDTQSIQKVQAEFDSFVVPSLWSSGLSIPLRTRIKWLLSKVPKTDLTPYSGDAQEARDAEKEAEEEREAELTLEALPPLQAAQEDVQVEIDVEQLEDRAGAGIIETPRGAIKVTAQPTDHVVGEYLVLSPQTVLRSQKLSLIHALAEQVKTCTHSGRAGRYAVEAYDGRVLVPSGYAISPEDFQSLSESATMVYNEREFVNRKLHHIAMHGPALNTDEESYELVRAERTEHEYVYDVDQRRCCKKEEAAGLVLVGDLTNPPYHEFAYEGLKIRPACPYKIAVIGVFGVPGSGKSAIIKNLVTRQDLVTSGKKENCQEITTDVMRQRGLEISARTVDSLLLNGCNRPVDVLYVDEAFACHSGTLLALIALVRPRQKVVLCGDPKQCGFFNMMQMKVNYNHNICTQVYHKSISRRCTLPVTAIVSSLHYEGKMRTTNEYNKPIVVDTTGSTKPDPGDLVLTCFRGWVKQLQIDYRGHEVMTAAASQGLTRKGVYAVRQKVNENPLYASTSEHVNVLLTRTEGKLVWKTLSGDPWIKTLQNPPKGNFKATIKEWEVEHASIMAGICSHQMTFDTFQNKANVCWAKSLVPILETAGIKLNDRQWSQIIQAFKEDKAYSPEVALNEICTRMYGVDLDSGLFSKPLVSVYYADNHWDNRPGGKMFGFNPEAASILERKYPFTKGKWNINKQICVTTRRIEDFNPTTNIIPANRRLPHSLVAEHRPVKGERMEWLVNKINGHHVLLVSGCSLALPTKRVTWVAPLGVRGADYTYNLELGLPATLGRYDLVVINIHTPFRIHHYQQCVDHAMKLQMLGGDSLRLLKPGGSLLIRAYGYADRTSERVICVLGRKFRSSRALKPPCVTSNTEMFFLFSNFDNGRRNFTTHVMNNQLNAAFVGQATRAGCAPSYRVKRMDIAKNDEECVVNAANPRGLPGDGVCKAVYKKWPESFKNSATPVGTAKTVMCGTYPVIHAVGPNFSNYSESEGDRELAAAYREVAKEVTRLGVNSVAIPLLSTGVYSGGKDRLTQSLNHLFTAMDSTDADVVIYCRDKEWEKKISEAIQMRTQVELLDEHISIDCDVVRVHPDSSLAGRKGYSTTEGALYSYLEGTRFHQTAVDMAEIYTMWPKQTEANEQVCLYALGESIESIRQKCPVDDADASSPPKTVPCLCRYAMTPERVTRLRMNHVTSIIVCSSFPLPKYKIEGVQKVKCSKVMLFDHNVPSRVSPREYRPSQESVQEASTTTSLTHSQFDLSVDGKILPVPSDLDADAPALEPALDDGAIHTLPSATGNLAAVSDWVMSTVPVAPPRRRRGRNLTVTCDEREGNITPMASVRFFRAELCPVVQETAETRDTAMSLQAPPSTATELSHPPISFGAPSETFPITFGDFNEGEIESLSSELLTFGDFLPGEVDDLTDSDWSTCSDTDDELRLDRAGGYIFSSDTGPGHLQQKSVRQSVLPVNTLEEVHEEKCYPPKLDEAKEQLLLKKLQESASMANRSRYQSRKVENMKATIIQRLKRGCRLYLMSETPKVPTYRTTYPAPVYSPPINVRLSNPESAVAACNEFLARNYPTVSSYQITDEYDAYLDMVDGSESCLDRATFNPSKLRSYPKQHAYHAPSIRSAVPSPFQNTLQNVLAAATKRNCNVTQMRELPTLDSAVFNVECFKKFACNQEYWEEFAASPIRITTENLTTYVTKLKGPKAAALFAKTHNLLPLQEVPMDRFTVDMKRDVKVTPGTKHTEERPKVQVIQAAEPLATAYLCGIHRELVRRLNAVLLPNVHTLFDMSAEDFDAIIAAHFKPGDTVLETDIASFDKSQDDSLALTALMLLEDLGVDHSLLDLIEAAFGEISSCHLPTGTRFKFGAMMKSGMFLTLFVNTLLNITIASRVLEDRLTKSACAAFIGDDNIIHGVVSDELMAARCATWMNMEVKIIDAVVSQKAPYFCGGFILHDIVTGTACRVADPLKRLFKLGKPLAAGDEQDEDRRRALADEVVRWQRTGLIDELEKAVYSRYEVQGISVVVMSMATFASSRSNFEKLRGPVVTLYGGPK
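Recombinant nsP2pro (150 nM) was preincubated with compound 15 min at room temperature in 10 mM Tris-HCl pH 8.0, 0.01% Tween 20. Peptide 2 FRET substrate (2.5 uM) was then added and fluorescence read after 1 h. Seven-point series, up to 25 uM.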
nsP2 cell sec: secondary cell-based test for CHIKV nsP2 protease inhibitors; shares compounds with nsP2pro inh; cell-based CHIKV nsP2 protease reporter assay; Potency, µM (highest dose often 51.1 µM), inactives show at the highest dose activity change, negative = inhibition, most hits filed as inhibitors; hit rate 10% among 450; further: nearly all actives have a fitted effect of over 70% in size
CHIKV NSP2 FL: selectivity test for CHIKV nsP2 protease inhibitors: full-length NSP2; shares compounds with nsP2pro inh; Full-length CHIKV NSP2 protease enzymatic counterscreen; Potency, µM (top dose mostly 50.7 µM), without a hit: top-dose activity change, negative = inhibition, actives largely listed as inhibitors; hit rate 39% among 410; further: nearly all actives have a fitted effect of over 65% in size
Furin counterscr: selectivity counter-screen for CHIKV nsP2 protease inhibitors: human furin. shares compounds with nsP2pro inh. Recombinant human furin enzymatic counterscreen, fluorogenic substrate. Potency, µM (doses to about 50.6 µM), without a hit: at the top dose activity change, negative = inhibition, most hits filed as inhibitors. hit rate 6% among 410. AID 1964102
NS23 peptide cs: selectivity test for CHIKV nsP2 protease inhibitors: endogenous NS2/3 peptide; AID 1964103; shares compounds with nsP2pro inh; hit rate 34% among 410; Potency, µM (highest dose often 51 µM), for inactives: top-dose activity change, negative = inhibition, hits mostly inhibitors; Purified CHIKV nsP2 protease, endogenous NS2/3 peptide cleavage; further: nearly all actives have a fitted effect of over 55% in size
Papain counter: selectivity counter-screen for CHIKV nsP2 protease inhibitors: papain; shares compounds with nsP2pro inh; purified papain protease activity, enzymatic inhibition; Potency, µM (highest dose often 51 µM), without a hit: at the top dose activity change, negative = inhibition, hits mostly inhibitors; hit rate 5% among 410; AID 1964104
nsP2pro confirm: confirmation of CHIKV nsP2 protease inhibitors | hit rate 43% among 410 | shares compounds with nsP2pro inh | CHIKV nsP2 protease enzymatic activity, qHTS | Potency, µM (doses to about 25.5 µM), for the others: at the top dose activity change, negative = inhibition, most hits filed as inhibitors; further: nearly all actives have a fitted effect of over 75% in size
HCV NS3 counter: selectivity counter-screen for CHIKV nsP2 protease inhibitors: HCV NS3/4A | shares compounds with nsP2pro inh | HCV NS3/4A protease biochemical counterscreen | Potency, µM (top dose mostly 50.9 µM), usual class: inhibitors | hit rate 20% among 410 | AID 1964106; further: nearly all actives have a fitted effect of over 55% in size
An asterisk follows results filed as active; i = inactive; u = inconclusive; x = no result shown; ! = a repeat was not active; [ ] = another dose, or the depositor's remark. The entries come from a sample that favours hits as a whole. The call rests on the fitted dose curve. On the % scale 0 is the no-effect control and ±100 the full control effect; potency means the concentration at half of the fitted maximal effect.

SMILES | nsP2pro inh | others
C=C1C(=O)O[C@@H]2[C@H]1CC(=O)[C@H](C)[C@@](O)(C(=O)/C=C/C)[C@H]2OC(=O)C(C)CC (stereo partly drawn) | u | nsP2 cell sec=u;CHIKV NSP2 FL=u;Furin counterscr=5%[33.5 µM];NS23 peptide cs=13µM*;Papain counter=-5%[33.5 µM];nsP2pro confirm=u;HCV NS3 counter=i
Cc1ccc(-c2cc3n(n2)CCCN(C(=O)CCN2C(=O)NC(C)(C)C2=O)C3)cc1C | i
CNC(=O)c1cccc(S(=O)(=O)NC2CCCN(C3CCCCCC3)C2)c1 (stereo not drawn) | 1%
CC(CO[C@@H]1O[C@H](COC(=O)/C=C/c2ccc(O)c(O)c2)[C@@H](O)[C@H](O)[C@H]1O)C1(O)COC(=O)C1 (stereo partly drawn) | u | nsP2 cell sec=2%[17.6 µM];CHIKV NSP2 FL=-14%[17.3 µM];Furin counterscr=-11%[17.3 µM];NS23 peptide cs=-13%[17.2 µM];Papain counter=-12%[17.2 µM];nsP2pro confirm=-26%[8.62 µM];HCV NS3 counter=i
O=C1NCCOCCCN(C(=O)C2(c3ccccc3)CC2)[C@H]2CCCC[C@@H]12 | i
CN1CCCCCC(O)c2cc(C(=O)N3CCN(c4ccc(F)cc4)CC3)ccc21 (stereo not drawn) | -16%
CCCCOc1ccc(C(=O)N2CCN(CCc3ccncc3)CC2)cc1 | u | nsP2 cell sec=24%
Cc1ncc2c(n1)C[C@@H]1CC[C@H]2N1C(=O)C1(c2ccccc2)CC1 | 4%
C1N2CN3CN1CN(C2)C3 | 5%
CC(=O)Oc1c(C)c(C)c2c(c1C)CC[C@@](C)(CCC[C@H](C)CCC[C@H](C)CCCC(C)C)O2 | -2%
O=C(Nc1ccc2c(N3CCOCC3)ncnc2c1)c1cccc(Cl)c1 | i
Cc1cc(C)nc(NC(=S)N2CCN(c3cc(C#N)cc(C#N)c3)CC2)c1 | -2%
O=C1c2ccccc2C(=O)c2oc(-c3ccccc3)nc21 | 8.8µM* | nsP2 cell sec=-26%;CHIKV NSP2 FL=u;Furin counterscr=-5%;NS23 peptide cs=-24%;Papain counter=-1%;nsP2pro confirm=-21%;HCV NS3 counter=i
Cc1cccc(C(=O)Nc2ccc3ncnc(N4CCCCC4)c3c2)c1 | 34%
C/C=C/c1ccc(O)c(OC)c1 | u | nsP2 cell sec=-5%;CHIKV NSP2 FL=18µM*;Furin counterscr=-11%;NS23 peptide cs=u;Papain counter=-6%;nsP2pro confirm=5µM*;HCV NS3 counter=u
O=C(C1CCN(c2nc3ccccc3[nH]2)CC1)N1CCN(c2cccc(Cl)c2)CC1 | 4%
O=C(Nc1cccc(NC(=O)c2ccc(Br)o2)c1)c1ccccc1 | -11%
CC1=C2C[C@@]3(C)C(CCC[C@@H]3C)C(O)C2(O)OC1=O (stereo partly drawn) | 11µM*
CC(C)C[C@H]1C(=O)N2CCC[C@H]2[C@]2(O)O[C@](NC(=O)[C@@H]3C[C@@H]4c5cccc6[nH]cc(c56)C[C@H]4N(C)C3)(C(C)C)C(=O)N12 | -12%
NC(CO)C(=O)NNCc1ccc(O)c(O)c1O (stereo not drawn) | 1.8µM* | nsP2 cell sec=-9%;CHIKV NSP2 FL=6.5µM*;Furin counterscr=-9%;NS23 peptide cs=4.1µM*;Papain counter=-1%;nsP2pro confirm=1.3µM*;HCV NS3 counter=u
Cc1cc(OCC(=O)N2CCN(CCc3ccncc3)CC2)ccc1Cl | -14%
CCOC(=O)c1ccc(-c2ccc3ncnc(NCc4ccc(C)o4)c3c2)o1 | -3%
CCOC(=O)c1ccc(N2NC(=O)/C(=C\c3ccc([N+](=O)[O-])o3)C2=O)cc1 | 21%
COc1cc(C(=O)O)ccc1OC1OC(CO)C(O)C(O)C1O (stereo not drawn) | -3%
O=C(NCCCn1cccn1)c1ccccc1OC1CCN(Cc2ccccn2)CC1 | 4%
SMILES | nsP2pro inh | others
COCCNCCCn1c(C(=O)CF)c(-c2ccc(C)cc2)c2c(N)ncnc21 | -5%
O=C(O)c1ccc(C(=O)O)cc1 | -20%
Cc1noc([C@@H]2CN(Cc3ccc[nH]3)C[C@H]2CO)n1 | i
CC[C@H](C)C(=O)O[C@H]1C[C@@H](C)C=C2C=C[C@H](C)[C@H](CC[C@@H]3C[C@@H](O)CC(=O)O3)[C@H]21 | -13%
CC(C)c1nn2c(=O)cc(COC(=O)Cc3ccccc3)nc2s1 | -17%
CC(C)N(Cc1cccc(N2CCN(S(=O)(=O)c3c(Cl)cccc3Cl)CC2)c1F)S(C)(=O)=O | 3%
Cc1nn(-c2ccccn2)c(C)c1[C@@H]1C=C[C@@H](NC(=O)NC(C)C)C1 | 10µM* | nsP2 cell sec=u;CHIKV NSP2 FL=19µM*;Furin counterscr=-8%;NS23 peptide cs=u;Papain counter=-5%;nsP2pro confirm=13µM*;HCV NS3 counter=13µM*
COC(=O)c1cc(S(=O)(=O)N2CCN(c3cccc(C)c3)C(C)C2)cn1C (stereo not drawn) | -19%
O=C(c1ccc2ncccc2c1)N1CCOC(c2ccc(Cl)c(Cl)c2)C1 (stereo not drawn) | 3%
Cc1c(P(=S)(c2ccccc2)c2ccccc2)c2ccccc2n1C(=O)NCc1ccccc1 | -7%
O=C1C[C@@H]2CCN(C(=O)C3CC3)C[C@@H]2CCN1Cc1ccc2c(c1)OCO2 | 10%[39.2 µM]
CCN(C(=O)c1cc2cc(Br)cc(OC)c2oc1=O)c1ccccc1 | -20%
O=C1c2ccccc2C(=O)c2oc(-c3cccnc3)nc21 | 3.1µM* | nsP2 cell sec=u;CHIKV NSP2 FL=-24%;Furin counterscr=-5%;NS23 peptide cs=u;Papain counter=-10%;nsP2pro confirm=u;HCV NS3 counter=i
CC1(C)O[C@@H]2C[C@H]3[C@@H]4C[C@H](F)C5=CC(=O)C=C[C@]5(C)[C@H]4[C@@H](O)C[C@]3(C)[C@]2(C(=O)CO)O1 | 4%
CCCC1(CCC)CCC2(CCN(CCCN(CC)CC)C2)CC1 | 91%
Oc1cc(O)c2c(c1)O[C@H](c1ccc(O)c(O)c1)[C@H](O)C2 | 0%
O=C(c1cncs1)N1CCc2c(cc(-c3cccc(F)c3)c(=O)n2CCN2CCCCC2)C1 | i
OC[C@H]1O[C@@H](OC/C=C/c2ccc(O)cc2)[C@H](O)[C@@H](O)[C@@H]1O | 16%
CN(C)CCc1c[nH]c2ccc(C[C@H]3COC(=O)N3)cc12 | u | nsP2 cell sec=1%;CHIKV NSP2 FL=56%;Furin counterscr=0%;NS23 peptide cs=-10%;Papain counter=-1%;nsP2pro confirm=u;HCV NS3 counter=i
Cc1cc(/C=C/C#N)cc(C)c1Nc1ccnc(Nc2ccc(C#N)cc2)n1 | -7%
COc1ccc(NC(=O)CCN2CCN(CCO)CC2)c(OC)c1 | -18%
CCOC(=O)c1ccc(NC(=O)c2cnn3c(=O)c4c(n(CC)c23)CCN(Cc2ccc(OC)cc2)C4)cc1 | -11%
